Bioassay records as filed in PubChem.
In the library only some 13% were active in any assay of this set; here they are far more common.
Marburg entry inh: qHTS for inhibitors of binding or entry into cells for Marburg Virus. Marburg virus pseudotyped entry inhibition, cell reporter. Potency, µM (top dose mostly 37.8 µM), inactives show at the top dose activity change, negative = inhibition, hits mostly inhibitors. 300,000 tested, 1.8% active. AID 540276, 2011; calls by dose curve; tested in HEK293 cells; also: potency is read from the fitted curve at half-maximal effect; % is scaled to controls: 0 for no effect and ±100 for the full control effect
Shiga toxin inh: A qHTS for Small Molecule Inhibitors of Shiga Toxin | Vero cells, Shiga toxin protein synthesis inhibition reporter | inhibition, % at 38.7 µM | 290,000 tested, 9.2% active | AID 2315, 2010; in the data active = inhibition mostly above about 28%, no sharp cut-off; inactive = mostly below about 43%; also: 0% is about no effect
FMDV inh: High Throughput Screening for Foot and Mouth Disease Virus Antivirals. 410,000 tested, 1.2% active. Potency, µM (highest dose often 57.9 µM), without a hit: at the highest dose activity change, negative = inhibition, usual class: inhibitors. FMDV antiviral cell-based qHTS. AID 1159524, 2015; calls by dose curve; tested in HEK293T cells; also: read-out not given here; potency is read from the fitted curve at half-maximal effect; % is scaled to controls: 0 for no effect and ±100 for the full control effect; nearly all actives have a fitted effect of over 45% in size
Lassa entry inh: qHTS for Inhibitors of binding or entry into cells for Lassa Virus; Lassa virus pseudotype entry inhibition, cell reporter; Potency, µM (top dose mostly 37.9 µM), without a hit: at the top dose activity change, negative = inhibition, hits mostly inhibitors; 300,000 tested, 1.2% active; AID 540256, 2011; calls by dose curve; tested in HEK293 cells; also: potency is read from the fitted curve at half-maximal effect; % is scaled to controls: 0 for no effect and ±100 for the full control effect; nearly all actives have a fitted effect of over 50% in size
Cycloheximide cs: Cycloheximide Counterscreen for Small Molecule Inhibitors of Shiga Toxin; cell reporter, cycloheximide protein synthesis inhibition counterscreen; 300,000 tested, 12% active; max response, %; AID 2314, 2010; in the data active = max response mostly above about 13%, no sharp cut-off; inactive = mostly below about 14%; also: read at 38.3 µM for the half of the compounds with a filed dose; 0% is about no effect
HCV inh: qHTS Assay for Inhibitors of Hepatitis C Virus (HCV). Huh7.5.1 HCVcc-Cre infection, luciferase reporter, 44 h. Potency, µM (titrated, usually from 41.8 µM), for inactives: top-dose activity change, negative = inhibition, hits mostly inhibitors. 340,000 tested, 3.4% active; active = well fitted inhibition curve with a large enough effect; inconclusive = small, poorly fitted or top-dose-only effect, or another doubt; inactive = no such curve, though single readings can be large or run the other way; also: potency is read from the fitted curve at half-maximal effect; % is scaled to controls: 0 for no effect and ±100 for the full control effect
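1,000 cells/well; 4 h culture; + compound; + HCVcc-Cre (~0.5 moi); 44 h; luciferase substrate, RT 15 min; read 15 sec.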
* hit, by the source's call; ? = inconclusive; . = no result shown; [ ] = dose if it differs, or a comment.

SMILES	Marburg entry inh	Shiga toxin inh	FMDV inh	Lassa entry inh	Cycloheximide cs	HCV inh
CCC1CCCCN1Cc1nc2c(c(=O)n(C)c(=O)n2C)n1CCC(C)C (configuration not stated)	.	-2	-24%	.	-4	?
OCCN(Cc1ccccc1)CC1CC=CCC1 (configuration not stated)	?	-1	.	0%	-3	16%
CCCc1nn2c(=O)cc(COC(=O)CNC(=O)COc3ccc(C)cc3)nc2s1	.	.	-19%	-11%[46.1 µM]	.	.
COc1ccc(-c2ccc(-c3noc(-c4ccco4)n3)c(OC)n2)cc1	?	51*	45%	14%	23*	?
Cn1cc(Cl)c(-c2nc3ccccc3[nH]2)n1	3%	71*	9%	-4%	26*	1%
Cc1nn(-c2ccccc2)c(Cl)c1/C=N/Nc1ccc(Cl)c(C(=O)O)c1	2µM*	98*	10µM*	?	87*	8%
N#Cc1ccccc1CSc1nc2ccsc2c(=O)n1Cc1ccccn1	?	-3	14%	?	18*	?
CC1CCCCC1NC(=O)CCn1c(=O)sc2ccccc21 (configuration not stated)	.	-3	1%	.	4	3%
CC(=O)Nc1ccc(OC(=O)N2CCCCC2)cc1	8%	80	10%	-6%	12*	8%
Cc1ccc(-c2nn(CCC(=O)O)cc2/C=C\C(=O)c2ccc(Br)cc2)cc1	.	-5	?	.	16	18%
CCCc1nnc(NC(=O)CC(C)c2ccccc2)s1 (configuration not stated)	4%	24	1%	7%	-3	15%
COc1ccc(Cl)cc1NC(=O)COC(=O)CNC(=O)C1CCCCC1	.	.	-13%	.	.	?
CCCCNc1ncnc2c1cnn2-c1ccccc1	10µM*	92*	1%	?	61*	?
CCOc1ccc(-n2c(C)nc3cc(C(=O)NCCC4=CCCCC4)ccc32)cc1	.	.	6%	?	.	.
Cc1ccc2oc(-c3cccc(NC(=O)C4CCCO4)c3)nc2c1 (configuration not stated)	14%	76*	.	4%	41*	?
Cc1cc(C)c(S(=O)(=O)N2CCCOC2CNC(=O)C(=O)NCc2cccnc2)c(C)c1 (configuration not stated)	25%[46.1 µM]	-15	-10%	-1%	-3	-1%
C/C(=N\N1C(=O)c2ccccc2NC1c1ccco1)c1ccccc1O (configuration not stated)	8.2µM*	65*	11%	?	32*	3.5µM*
COc1cccc(OC)c1OCCNCC1CSc2ccccc2O1 (configuration not stated)	26µM*	.	-25%	?	.	?
COc1ccc(NC(=O)CN2C(=O)CCc3cc(S(=O)(=O)N4CCOCC4)ccc32)cc1Cl	.	.	-22%	4%[46.1 µM]	.	.
CN(C)CC(O)COC(c1ccc(Cl)cc1)c1ccc(Cl)cc1 (configuration not stated)	?	-23	-11%	?	-5	3.2µM*
COc1ccc(OC)c2c1sc(=NC(=O)C1CC1)n2C	.	-2	-25%	.	1	14µM*
S=C(NCCc1ccccn1)Nc1ccccc1	.	34*	82%	.	22*	-18%
Cc1cc(NC(=O)c2ccc(NC(=O)C3CCCO3)cc2)ccc1Br (configuration not stated)	.	74*	?	.	42*	-1%
O=C(Oc1ccc(-c2ccccc2)cc1)N1CCCCC1	?	65*	-12%	-26%	35*	4%
Cc1cccc(C(=O)O/N=C/c2ccc(Br)cc2)c1	-12%[46.1 µM]	88*	40%	-2%	44*	15%
SMILES	Marburg entry inh	Shiga toxin inh	FMDV inh	Lassa entry inh	Cycloheximide cs	HCV inh
Cc1oc(-c2cccc(Cl)c2)nc1CN1CCC(C(=O)NC(C)C)CC1	25%[46.1 µM]	.	3%	?	.	.
CCN1C(=O)c2ccccc2S(=O)c2ccc(C(=O)N3CCOCC3)cc21 (configuration not stated)	0%[46.1 µM]	12	5%	-2%	1	19%
COc1ccc(NC(=O)CSc2nc3[nH]c(=O)cc(O)c3s2)cc1OC	15%	.	-8%	-4%	.	-2%
Cc1cc(Cl)ccc1OC(C)C(=O)Nc1ccccc1N1CCOCC1 (configuration not stated)	?	-9	?	?	-2	10µM*
Cc1cnc(C(=O)Nc2cccc3cccnc23)cn1	?	-17	12%	1.6µM*	-3	?
Cn1c(SCC(=O)Nc2ccccc2)nc2c([nH]c3ccccc32)c1=O	.	-5	24%	.	-3	8%
O=[N+]([O-])c1cccnc1NCCc1ccccc1	?	67*	29%	?	37*	6%
O=C(N/N=C/c1cn(-c2ccccc2)nc1-c1ccc2c(c1)OCCO2)c1ccncc1	13%[46.1 µM]	50*	20%	-14%	29*	-3%
COc1ccc(NC(=O)CC2Oc3ccccc3NC2=O)cc1 (configuration not stated)	.	-4	11%	.	9	-2%
CCCCNc1nc(Oc2ccc(=O)[nH]n2)nc(N(C)C)n1	-11%[46.1 µM]	.	0%	4%[46.1 µM]	.	.
Cc1ccsc1CN1CCN(c2ccccn2)CC1	8%	-1	-12%	?	4	4%
Cc1cc(C(=O)CSc2nc3ccccc3c(=O)[nH]2)c(C)n1C	?	133*	28%	4%	34*	?
COc1ccc2nc(NC(=O)c3ccco3)sc2c1	.	60*	-30%	.	20*	-9%
Cc1c(C(=O)Nc2ccccc2)csc1-c1ccccc1	?	40*	-24%	?	36*	?
COc1cc(NC(=O)NCC2CCN(Cc3ccccc3F)CC2)cc(OC)c1	?	20	17%	3%[46.1 µM]	-5	-28%
CCOc1ccc2[nH]c(=O)c(C(c3nnnn3C3CCCCC3)N3CCN(C)CC3)cc2c1 (configuration not stated)	11%	-3	6%	-5%	-4	-5%
COCCCN1C(=O)c2ccc(C(=O)Nc3ccccc3OC)cc2C1=O	-16%	-4	-18%	9%	6	6%
CCN1CCCC1CNC(=O)C1CCN(Cc2nc(-c3cccc(Br)c3)oc2C)CC1 (configuration not stated)	3.5µM*	-8	-19%	11µM*	2	2.5µM*
Cc1ccsc1/C=N/NC(=O)CN1CCN(Cc2ccccc2)CC1	0%[46.1 µM]	-3	8%	15%[46.1 µM]	8	3%
COc1ccc(/C=C/C(=O)Nc2cccc(S(=O)(=O)NC3=NCCCCC3)c2)cc1	.	74*	8%	.	26*	?
CCOC(=O)C(=O)Nc1cc(C)on1	-2%[46.1 µM]	80*	-16%	-12%	72*	10%
CCOC(=O)Cn1nnnc1C(CC)N(Cc1cccs1)Cc1cc2ccc(OC)cc2[nH]c1=O (configuration not stated)	?	-19	-16%	1%	8.5*	9%
O=C(NCc1ccncc1)C(=O)N/N=C/c1ccccc1OCc1ccccc1	0%[46.1 µM]	25	30%	-5%	27	19%
O=C(C1=C(O)C(=O)N(c2nc3ccc(Cl)cc3s2)C1c1ccco1)c1ccco1 (configuration not stated)	.	.	24%	.	.	-3%
